Out of some 62,000 compounds screened, about 40 (0.06%) were called active. Cut-off read from the data, not from the text of the source: active = inhibition above about 22% (passing the limit was not always enough); inconclusive = no clear call, values can overlap the other calls. The full list was thinned out, with actives kept by preference.
The compounds below were run against Cathepsin B (Homo sapiens) (UniProt P07858) (assay: cathepsin B inhibitors from pooled compounds, primary screen, biochemical, compound mixtures, AMC fluorescence (AID 488;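 note: 0% = enzyme without compound and 100% = no enzyme blank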)). Details: Purified cathepsin B, AMC dipeptide fluorescence, active compounds read high,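 ten-compound pools at 5 µM per compound and 50 µM total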.
In the case of `c1csc(-c2cn3c(n2)SCC3)c1`, the inhibition is reported as 0.03% (inactive).
In the case of `O=C(Cn1c(-c2ccc(Cl)cc2)noc1=O)N1CCN(c2ccccc2F)CC1`, the inhibition is reported as -2.31% (inactive).
With `COC(=O)Nc1ncc(CN2C(=O)c3ccccc3C2=O)s1` the inhibition was -2.69% (inactive).
For `CCN1CCN(c2c(Cl)cccc2NC(=O)c2ccc(Br)o2)CC1`, the inhibition was 5.68% (inactive).
With `c1ccc2[nH]c(-c3nc4ccccc4[nH]3)nc2c1` the inhibition was -5.47% (inactive).
`CSCCC(NC(=O)c1ccc(=O)n(C)n1)c1nc2ccccc2[nH]1` (stereo unspecified) was tested, and the inhibition was -2.06% (inactive).
In the case of `O=C(NCc1ccc(Cl)c(Cl)c1)c1cccnc1`, the inhibition is reported as -2.21% (inactive).
For `CN(CCCC(=O)Nc1nccs1)S(=O)(=O)c1ccc(Cl)cc1`, the inhibition was 3.83% (inactive).
For `CCOC(=O)Cc1csc(NC(=O)CN(C)S(=O)(=O)c2ccc3c(c2)CCC(=O)N3)n1`, the inhibition was 3.69% (inactive).
`CCn1c(=O)cc(SCC(=O)NCc2ccc3c(c2)OCO3)c2ccccc21` was tested, and the inhibition was 1.53% (inactive).
With `COc1ccc(CC(=O)c2ccc(O)cc2O)cc1OC` the inhibition was -2.36% (inactive).
In the case of `Cc1nc2ccc(S(=O)(=O)NC(C(=O)N3CCCCCC3)C(C)C)cc2s1` (stereo unspecified), the inhibition is reported as 6.23% (inactive).
With `COc1ccc2c(c1)C=CC1(O2)N(CCO)c2ccccc2C1(C)C` (stereo unspecified) the inhibition was 2.88% (inactive).
With `Cc1ccc2cc3cc(C(=O)N4CCCCCC4)oc3nc2c1` the inhibition was 3.89% (inactive).
For `Cc1cccc(OCc2nnc(SCn3nnc4ccccc4c3=O)o2)c1`, the inhibition was -0.48% (inactive).
`CCn1c(COc2cccc(OC)c2)nnc1SCC(=O)N1CCOCC1` was tested, and the inhibition was 2.62% (inactive).
With `COC(=O)c1cc(OC)c(OC)cc1NC(=O)C1CCCO1` (stereo unspecified) the inhibition was -0.18% (inactive).
With `COC(=O)c1ccc(CSc2nncn2C)cc1` the inhibition was 6.61% (inactive).
`Cc1ccc(S(=O)(=O)N2CCN(C(=O)CCC(=O)NC3CCCc4ccccc43)CC2)cc1` (stereo unspecified) was tested, and the inhibition was 1.64% (inactive).
With `c1ccc2c(c1)OCC(c1nn3cnnc3s1)O2` (stereo unspecified) the inhibition was -2.62% (inactive).
For `CCCS(=O)(=O)N1CCCC(C(=O)NCCN2CCCCC2C)C1` (stereo unspecified), the inhibition was 3.97% (inactive).
`Cc1noc(C)c1S(=O)(=O)Nc1ccc(C(=O)O)cc1` was tested, and the inhibition was 5.64% (inactive).
`CN1CCN(C(=O)C2C3C=CC(C3)C2C(=O)O)CC1` (stereo unspecified) was tested, and the inhibition was 5.22% (inactive).
With `Cc1nnc(SCC(=O)NCc2ccccc2)s1` the inhibition was -1.96% (inactive).
For `COc1ccccc1-n1cnc2cc(NS(=O)(=O)c3ccccc3)ccc21`, the inhibition was 4.81% (inactive).
With `CCOC(=O)c1c(CN2CCOCC2)n(-c2ccccc2)c2ccc(O)cc12` the inhibition was 4.31% (inactive).
For `CN(C(=O)c1ccccn1)c1nnc(-c2ccccn2)s1`, the inhibition was 4.35% (inactive).
For `Cc1ccc(C(C(=O)NC2CCCC2)N(Cc2ccco2)C(=O)CCC(=O)Nc2ccccn2)cc1` (stereo unspecified), the inhibition was 3.21% (inactive).
With `CC12COC3(C(=O)Nc4ccc(Cl)cn4)CC1CCC32C` (stereo unspecified) the inhibition was 2.24% (inactive).
`C=CCn1c(SCc2cc(C(=O)OC)c(C)o2)nnc1-c1ccncc1` was tested, and the inhibition was -5.06% (inactive).
With `CSc1ccc(Cl)c(C(=O)OCC(=O)N2CC(C)OC(C)C2)c1` (stereo unspecified) the inhibition was -10.2% (inactive).
In the case of `Cn1c(=O)c2c(nc(N3CCCCCC3)n2CC(=O)c2ccc(Br)cc2)n(C)c1=O`, the inhibition is reported as 6.96% (inactive).
For `CCc1ccccc1NC(=O)CSc1nnc([C@@H](NC(=O)OC(C)(C)C)C(C)C)o1`, the inhibition was 5.22% (inactive).
In the case of `CC(C)c1ccc(-c2nn[nH]n2)cc1`, the inhibition is reported as 4.54% (inactive).
With `O=C(CSc1nnnn1-c1ccc2c(c1)CCC2)Nc1ccc2c(c1)OCCO2` the inhibition was 0.15% (inactive).
For `CCCCn1c(CN2CCN(CCO)CC2)nc2ccccc21`, the inhibition was 2.92% (inactive).
In the case of `COc1ccccc1C(=O)C(O)c1ccccc1OC` (stereo unspecified), the inhibition is reported as 1.43% (inactive).
With `Cn1c(=O)n(C)c2cc(CNc3ccc(N4CCOCC4)c(C(=O)O)c3)ccc21` the inhibition was -0.23% (inactive).
In the case of `O=C(CN1C(=O)NC2(CCCCC2)C1=O)NCCC1=CCCCC1`, the inhibition is reported as 4.21% (inactive).
For `O=C1CC(c2ccccc2)C(=O)N1c1cccc(O)c1` (stereo unspecified), the inhibition was -1.1% (inactive).
`COc1cc2c(cc1NC(=O)CN1CCN(S(=O)(=O)c3ccc(F)cc3)CC1)oc1ccccc12` was tested, and the inhibition was 2.98% (inactive).
For `CS(=O)(=O)c1ccc2nc(NC(=O)C3C4C=CC(C4)C3C(=O)O)sc2c1` (stereo unspecified), the inhibition was 0.27% (inactive).
In the case of `COc1cccc(C(CC(=O)NCCN2CCOCC2)NS(=O)(=O)c2ccc(C)cc2)c1OC` (stereo unspecified), the inhibition is reported as -2.29% (inactive).
With `CCC(=O)c1ccc(OCC(O)CN2CCN(c3cccc(C(F)(F)F)c3)CC2)cc1` (stereo unspecified) the inhibition was 2.81% (inactive).
`Cc1cccc(NC(=O)C2CCN(S(=O)(=O)c3cccc4cccnc34)CC2)c1` was tested, and the inhibition was 4.24% (inactive).
`CCCC(CCC(=O)OC)(C(=O)OCC)c1csc(N)n1` (stereo unspecified) was tested, and the inhibition was 6.54% (inactive).
In the case of `Cc1cc(C)nc(-n2nc(C)cc2NC(=O)c2ccc(Br)o2)n1`, the inhibition is reported as 6.29% (inactive).
For `O=C(CC1Nc2ccccc2NC1=O)Nc1ccccc1` (stereo unspecified), the inhibition was 2.4% (inactive).
`O=C(O)CCN1C(=O)CC2(CCCCC2)C1=O` was tested, and the inhibition was -0.755% (inactive).
For `Cc1ccc(C(=O)Nc2ccc3c(c2)OCO3)cc1S(=O)(=O)N1CCCCC1`, the inhibition was 62.7% (active).
With `CCOc1ccc(N=C2SC(C(=O)O)CC(=O)N2C)cc1` (stereo unspecified) the inhibition was -1.85% (inactive).
For `COc1nc(NCc2ccc(Cl)cc2)nc(OC)n1`, the inhibition was 6.46% (inactive).
For `COc1ccc(OC)c(NC(=O)CSc2nc3cccnc3n2C)c1`, the inhibition was -8.48% (inactive).
With `O=C(/C=N/O)Nc1ccccc1` the inhibition was 3.15% (inactive).
`Oc1ccc(-c2csc(Nc3cccnc3)n2)cc1` was tested, and the inhibition was 2.75% (inactive).
With `O=C1NC(Nc2nc3ccccc3s2)(C(F)(F)F)C(=O)N1C1CCCCC1` (stereo unspecified) the inhibition was 1.35% (inactive).
For `O=C(Nc1ccc(Cl)cc1)c1ccsn1`, the inhibition was -2.12% (inactive).
`CCc1ccc(-c2nnn(Cc3nc4ccccc4s3)n2)cc1` was tested, and the inhibition was 4.33% (inactive).
With `O=C(Cn1cnc2c(cnn2-c2ccc(F)cc2)c1=O)NCCc1ccccc1` the inhibition was -5.56% (inactive).
`O=C(NCCSc1ccccc1)c1ccco1` was tested, and the inhibition was 5.3% (inactive).
For `Cc1cc(-n2nc(C)cc2C)n2ncc(-c3ccccc3)c2n1`, the inhibition was -1.95% (inactive).
With `CC(C)(C)NC(=O)NC(=O)COC(=O)Cn1c(C(F)(F)F)nc2ccccc21` the inhibition was 0.995% (inactive).
In the case of `N#Cc1cccc(CSc2nnc(CCCO)n2-c2ccccc2)c1`, the inhibition is reported as 22% (inactive).
For `Cc1ccc2nc(NCCCNC(=O)c3cnccn3)c(C#N)cc2c1`, the inhibition was 1.1% (inactive).
With `O=C(CCS(=O)(=O)c1cccc2nonc12)NCCc1ccccc1Cl` the inhibition was 4.8% (inactive).
For `CC(=O)Nc1ccc(S(=O)(=O)Nc2ccc(N3CCOCC3)c(F)c2)cc1`, the inhibition was 1.35% (inactive).
`CCC(=O)N1CCc2cc(S(=O)(=O)NC(C(=O)N3CCc4ccccc4C3)C(C)C)ccc21` (stereo unspecified) was tested, and the inhibition was 15.3% (inactive).
For `CC1(C)Oc2ccc(C(=O)N3CCOCC3)cc2N(CC(=O)Nc2ccccc2)C1=O`, the inhibition was -0.39% (inactive).
In the case of `CCOc1ccc2[nH]c(=O)c(CN(Cc3nnnn3Cc3ccccc3)CC3CCCO3)cc2c1` (stereo unspecified), the inhibition is reported as 3.02% (inactive).
`CCNc1nc(SCCOc2ccccc2)nc(N(C)C)n1` was tested, and the inhibition was 3.91% (inactive).
In the case of `COCC(=O)Nc1nnc(COc2ccccc2)s1`, the inhibition is reported as -8.97% (inactive).
For `CCN(CC)S(=O)(=O)c1ccc2nc(COC(=O)c3n[nH]c4ccccc34)[nH]c2c1`, the inhibition was 3.42% (inactive).
With `C=CCn1c(=N)n(CC(O)COc2ccc(OC)cc2)c2ccccc21` (stereo unspecified) the inhibition was 4.16% (inactive).
For `Cc1ccccc1-c1nc(CS(=O)(=O)CC(=O)N2CCc3ccccc3C2)c(C)o1`, the inhibition was 4.15% (inactive).
`COC(=O)COc1ccc(S(=O)(=O)Nc2ccc(NC(C)=O)cc2)cc1` was tested, and the inhibition was 0.2% (inactive).
In the case of `O=C(OCc1ccccc1F)c1ccc2c(c1)OCCO2`, the inhibition is reported as 8.22% (inactive).
With `CCCc1nc(N)nc2c1C(=O)CC(C)(C)C2` the inhibition was 3.17% (inactive).
In the case of `CC1CCCN(Cc2nc3c(c(=O)n(C)c(=O)n3C)n2Cc2cccc3ccccc23)C1` (stereo unspecified), the inhibition is reported as 1.14% (inactive).
`Cc1ccc(C2c3c(oc4ccc(C)cc4c3=O)C(=O)N2CCCN2CCOCC2)cc1` (stereo unspecified) was tested, and the inhibition was 3.25% (inactive).
In the case of `COC(C)(C)[C@]12CC(O)(C(C)C)ON1[C@H]1CCCCC1N2O` (stereo partly specified), the inhibition is reported as -3.22% (inactive).
For `Cc1ccc2cccc(S(=O)(=O)N3CCN(c4ccccc4F)CC3)c2n1`, the inhibition was 2.15% (inactive).
`COc1ccc(NC(=O)Nc2cccc3cccnc23)cc1` was tested, and the inhibition was 3.29% (inactive).
`CC1=C(C(N)=O)C(c2ccc3c(c2)OCO3)n2nc(-c3cccc(C)c3)nc2N1` (stereo unspecified) was tested, and the inhibition was -4.66% (inactive).
In the case of `CC(c1nnc(SCC(=O)Nc2sccc2C#N)n1-c1ccc(Cl)cc1)N(C)C` (stereo unspecified), the inhibition is reported as 5.86% (inactive).
With `O=C1c2oc3ccc(Br)cc3c(=O)c2C(c2cccc(F)c2)N1CCO` (stereo unspecified) the inhibition was -5.69% (inactive).
For `Cc1cc(NC(=O)COn2nnc3ccccc32)no1`, the inhibition was 1.15% (inactive).
In the case of `CC1Oc2ccccc2N(Cc2cccnc2)C1=O` (stereo unspecified), the inhibition is reported as 4.41% (inactive).
With `CC(=O)c1cc(-c2ccccc2)[nH]c1N1CCCC1` the inhibition was 2.3% (inactive).
In the case of `O=C(Cn1cnc2c(cnn2-c2ccccc2)c1=O)NCc1ccccc1`, the inhibition is reported as -0.45% (inactive).
With `O=c1cc(CO)oc(CN2CCC(Cc3ccccc3)CC2)c1O` the inhibition was -2.05% (inactive).
In the case of `Cn1c2ccccc2c2c(C(=O)N3CCN(c4ccc(F)cc4)CC3)cn(C3CCCC3)c(=O)c21`, the inhibition is reported as 4.51% (inactive).
For `CCOC(=O)C1=C(C)N=c2s/c(=C\C(=O)OC)c(=O)n2C1c1ccc(OC)cc1` (stereo unspecified), the inhibition was 4.36% (inactive).
With `CCOC(=O)c1ccc2[nH]c(C)c(CN3CCN(C)CC3)c(=O)c2c1` the inhibition was 6.62% (inactive).
For `C=CCOc1ccc(C2/C(=C(\O)c3c(C)[nH]c(C(=O)OC)c3C)C(=O)C(=O)N2CCN(C)C)cc1` (stereo unspecified), the inhibition was -5.12% (inactive).
In the case of `COC(=O)C1C(=O)CC(C)(O)C(C(=O)OC)C1c1ccc2c(c1)OCO2` (stereo unspecified), the inhibition is reported as 1.84% (inactive).
In the case of `COC(=O)C1=C(C)NC(=O)NC1/C=C/c1ccccc1` (stereo unspecified), the inhibition is reported as 4.12% (inactive).
